Source: PubChem BioAssay (NCATS)
Values joined by “and” are separate entries in the source; they are usually repeats but may differ in a detail not shown here. Equal entries are not always repeated. Inconclusive results are not listed. Active and inactive are the calls of the source. Unless noted, how the calls were made is not given here.

Columns and labels:
[1] = qHTS for compounds that reverse cellular toxicity of Amyloid beta (A-beta) peptide in yeast: LOPAC Validation Assay (AID 720559; active means well fitted curve in the direction sought with a large enough effect; an effect the other way counts as inactive or inconclusive;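 further: plate controls were DMSO for no effect and equimolar ferric chloride plus clioquinol rescue for full effect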)
Procedure, shortened: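 Medium dispensed, compounds pinned, A-beta yeast suspension added; plates held at 30 C for 48 hr; absorbance measured at 600 nm to gauge growth; values scaled between DMSO and FeCl3/clioquinol (equimolar) controls.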

[2] = qHTS for Activators of Parkin Expression: LOPAC Validation Assay (NLuc Reporter) (AID 720572; active means well fitted curve in the direction sought with a large enough effect; an effect the other way counts as inactive or inconclusive;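 further: 0% = DMSO and 100% = positive control compound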)
Procedure, shortened: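 Parkin promoter-driven FLuc/NLuc neuronal reporter cells; 24 h plating, 7-pt dose response, 24 h at 37 C/5% CO2; FLuc then NanoLuc reagent, 10 min each, luminescence; DMSO/positive control normalized.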

[3] = biological target: T1, Hexokinase-4 (Homo sapiens) + Glucokinase regulatory protein (Homo sapiens) (UniProt P35557+Q14397); assay: qHTS assay for inhibitors of recombinant human GCK-GKRP interaction: Diaphorase-coupled assay (AID 743205; active means well fitted curve in the direction sought with a large enough effect; an effect the other way counts as inactive or inconclusive)
Procedure, shortened: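 25 mM Hepes pH 7.6, 5 mM glucose, 0.4 mM ATP, 4 U/ml G6PDH; 10 nM each GST-GCK/FLAG-GKRP. Kinetic fluorescence read, 1/min × 30 min. Normalized: DMSO ± enzyme = max/min.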

[4] = biological target: T1, Hexokinase-4 (Homo sapiens) + Glucokinase regulatory protein (Homo sapiens); assay: qHTS assay for inhibitors of recombinant human GCK-GKRP interaction: ADP-Glo assay (AID 743206; active means well fitted curve in the direction sought with a large enough effect; an effect the other way counts as inactive or inconclusive;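 further: plate controls were DMSO plus enzyme for no effect and no enzyme for full effect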)
Procedure, shortened: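 GST-GCK and FLAG-GKRP (15 nM each in the dispensed mix, with 2 uM S6P) react with 0.4 mM ATP and 5 mM glucose (final) in Hepes pH 7.6 for 60 min at room temperature. ADP is measured by ADP-Glo luminescence.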

[5] = biological target: T1, Hexokinase-4 (Homo sapiens) + Glucokinase regulatory protein (Homo sapiens); assay: qHTS assay for inhibitors of recombinant human GCK-GKRP interaction: HTRF assay (AID 743207; active means well fitted curve in the direction sought with a large enough effect; an effect the other way counts as inactive or inconclusive;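 further: 0% = DMSO with GCK present and -100% = DMSO wells lacking GCK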)
Procedure, shortened: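 5 nM GST-GCK + 5 nM FLAG-GKRP + 2 uM S6P, pH 7.1 buffer (25 mM Hepes, 2 mM MgCl2, 25 mM KCl, 1 mM DTT, Tween/BSA); pin-transferred cpd; anti-FLAG XL665/anti-GST K; 60 min RT; HTRF.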

[6] = qHTS Assay for Identifying Gametocytocidal Compounds (AID 743244; active means well fitted curve in the direction sought with a large enough effect; an effect the other way counts as inactive or inconclusive; further: potency means the concentration at half of the fitted maximal effect;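 on max response: on the % scale 0 is the no-effect control and ±100 the full control effect; actives lower the fluorescent signal which means gametocytes are killed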); details: P. falciparum 3D7 stage III-V gametocytes, alamarBlue, 72 h; max response: stronger effect = lower value
Procedure, shortened: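 In this qHTS viability screen, late-stage 3D7 gametocytes are incubated with compound for 72 h, then with alamarBlue for 24 h; reduced resorufin fluorescence marks killing.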

[7] = qHTS profiling of the MIPE4 collection as inhibitors of Plasmodium falciparum (3D7) proliferation (AID 743344);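 further: scaled between DMSO vehicle wells and 0.29 µM artemisinin as full inhibition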; details: P. falciparum 3D7 in erythrocytes, SYBR Green DNA fluorescence, 72 h; at 28.5 µM (top of the series) unless noted
Procedure, shortened: (§1)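 Erythrocytes infected with P. falciparum (0.3% parasitemia, 2.5% hematocrit) incubated with compounds 72 h at 37 C, 5% CO2. Lysis with saponin/Triton buffer containing SYBR Green I, overnight at room temperature in the dark; DNA fluorescence (485/535 nm) normalised to 0.29 uM artemisinin and DMSO.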

[8] = qHTS profiling of the MIPE4 collection as inhibitors of Plasmodium falciparum (DD2) proliferation (AID 743345); details: P. falciparum Dd2 in erythrocytes, SYBR Green DNA, 72 h; at 28.5 µM (top of the series) unless noted
Procedure, shortened: as §1

[9] = qHTS profiling of the MIPE4 collection as inhibitors of Plasmodium falciparum (DD2) proliferation (Rep 2) (AID 743346); details: P. falciparum Dd2 in erythrocytes, SYBR Green DNA, 72 h; at 28.5 µM (top of the series) unless noted
Procedure, shortened: as §1

[10] = qHTS profiling of the MIPE4 collection as inhibitors of Plasmodium falciparum (HB3) proliferation (AID 743347);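 further: plate controls were DMSO vehicle wells for no effect and artemisinin wells for full effect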; details: P. falciparum HB3 in erythrocytes, SYBR Green DNA, 72 h; at 28.5 µM (top of the series) unless noted
Procedure, shortened: as §1

[11] = High-throughput drug toxicity screening in the BPDCN cell line Gen2.2 (AID 1224824); details: Gen2.2 BPDCN cells; at 45.8 µM (top of the series) unless noted;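 further: cells exposed to compounds for 48 h before reading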
Procedure, shortened: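 Seed 500 exponentially growing Gen2.2 cells/well; add compounds by pin tool; incubate 48 h, 37 °C, 5% CO2; add CellTiter-Glo, 15 min RT; read luminescence. % activity vs DMSO (100%) and bortezomib (0%).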

[12] = qHTS profiling for inhibitors of Plasmodium falciparum (DD2) proliferation (AID 743323); details: lower = more inhibition; at 28.7 µM (top of the series) unless noted
Procedure, shortened: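 Parasite DNA quantified by SYBR Green fluorescence (ex 485, em 535 nm) after saponin/Triton lysis and overnight dark incubation. Cultures: 0.3% parasitemia, 2.5% hematocrit, 72 h, 37 C; data scaled between DMSO and 0.29 uM artemisinin.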

[13] = qHTS profiling for inhibitors of Plasmodium falciparum (HB3) proliferation (AID 743324; active means well fitted curve in the direction sought with a large enough effect; an effect the other way counts as inactive or inconclusive;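 further: 100% = DMSO vehicle wells and 0% = artemisinin-treated control wells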); details: Plasmodium falciparum HB3 blood-stage proliferation; at 28.7 µM (top of the series) unless noted
Procedure, shortened: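 P. falciparum HB3 grown in erythrocytes (0.3% parasitemia, 2.5% hematocrit final) with compound for 72 h at 37 C, 5% CO2. Parasite DNA detected by SYBR Green after saponin/triton lysis overnight; normalized to 0.29 uM artemisinin and DMSO.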

[14] = qHTS assay for small molecule agonists of the antioxidant response element (ARE) signaling pathway measured by Nrf2-dependant transcriptional activity (AID 720636; active means well fitted curve in the direction sought with a large enough effect in the repeat runs; an effect the other way counts as inactive or inconclusive; further: potency means the concentration at half of the fitted maximal effect)
Procedure, shortened: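 Quantitative HTS format in HepG2 cells stably expressing an ARE-luciferase reporter; 16 hr compound treatment at 37 C, luciferase signal detected with ONE-Glo.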

[15] = qHTS for small molecule inhibitors of Yes1 kinase: Counter Assay (AID 686950; active means well fitted curve in the direction sought with a large enough effect; an effect the other way counts as inactive or inconclusive;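 further: no kinase present so only ADP-Glo detection of a fixed ADP amount is tested; luminescence from ADP-Glo reporting ADP in a fixed ATP and ADP mixture; 0% = DMSO wells with ATP plus ADP and -100% = ATP-only wells without ADP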)
Procedure, shortened: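 Luminescence read-out from ADP-Glo quantifies a fixed ADP amount (0.02 mM ADP with 0.08 mM ATP) after 60 min at room temperature; signal is normalized between DMSO wells with ATP/ADP and with 0.1 mM ATP alone.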

T1 sequence (P35557 whole entry, looked up): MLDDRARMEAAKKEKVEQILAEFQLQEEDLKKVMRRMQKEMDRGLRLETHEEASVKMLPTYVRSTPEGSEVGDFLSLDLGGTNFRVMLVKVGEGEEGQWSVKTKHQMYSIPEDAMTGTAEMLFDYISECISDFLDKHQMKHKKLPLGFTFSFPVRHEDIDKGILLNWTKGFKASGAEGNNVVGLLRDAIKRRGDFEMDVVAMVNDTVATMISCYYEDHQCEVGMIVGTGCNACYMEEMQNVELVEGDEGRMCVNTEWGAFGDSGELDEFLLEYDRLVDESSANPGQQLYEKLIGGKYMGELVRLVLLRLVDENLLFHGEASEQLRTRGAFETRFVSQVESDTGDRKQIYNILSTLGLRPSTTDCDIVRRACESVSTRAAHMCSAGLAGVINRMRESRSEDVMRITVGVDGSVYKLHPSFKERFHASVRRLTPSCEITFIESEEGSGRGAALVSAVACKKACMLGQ
T1 sequence (Q14397 whole entry, looked up): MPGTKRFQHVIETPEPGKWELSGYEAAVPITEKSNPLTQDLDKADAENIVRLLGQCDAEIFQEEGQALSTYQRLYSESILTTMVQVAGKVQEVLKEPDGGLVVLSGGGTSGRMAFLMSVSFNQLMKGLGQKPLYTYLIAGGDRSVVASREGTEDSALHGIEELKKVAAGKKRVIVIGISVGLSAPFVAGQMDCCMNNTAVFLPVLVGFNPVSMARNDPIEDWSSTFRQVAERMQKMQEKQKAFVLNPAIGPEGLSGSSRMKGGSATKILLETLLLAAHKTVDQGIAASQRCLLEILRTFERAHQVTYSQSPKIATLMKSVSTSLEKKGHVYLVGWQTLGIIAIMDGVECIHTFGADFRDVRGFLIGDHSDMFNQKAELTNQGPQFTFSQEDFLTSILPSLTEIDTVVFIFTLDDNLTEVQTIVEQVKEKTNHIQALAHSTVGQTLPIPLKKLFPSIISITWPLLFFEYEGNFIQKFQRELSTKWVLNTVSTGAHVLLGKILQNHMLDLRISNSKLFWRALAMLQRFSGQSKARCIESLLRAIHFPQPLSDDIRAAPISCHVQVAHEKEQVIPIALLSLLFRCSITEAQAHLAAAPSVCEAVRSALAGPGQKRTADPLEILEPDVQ

O=c1c(O)c(-c2cc(O)c(O)c(O)c2)oc2cc(O)cc(O)c12
outcome [1]: inactive
outcome [2]: inactive
outcome [3]: inactive
outcome [4]: inactive
outcome [5]: inactive
max response [6]: 4.63% (inactive)
parasite growth, % of DMSO control [7]: 93.5%
parasite growth remaining, % of DMSO control (lower = more inhibition) [8]: 85.3%
parasite growth, % of control (lower = inhibition) [9]: 111%
growth, % of control [10]: 106%
cell viability, % of control (lower = more cytotoxic) [11]: 54.4%

O=C1NC(=O)C(c2ccccc2[N+](=O)[O-])=C1Nc1ccc(O)c(Cl)c1
outcome [1]: inactive
outcome [2]: inactive
outcome [3]: inactive
outcome [4]: inactive
outcome [5]: inactive
parasite growth, % of DMSO control [7]: 68.6%
parasite growth remaining, % of DMSO control (lower = more inhibition) [8]: 87.1%
parasite growth, % of control (lower = inhibition) [9]: 106%
growth, % of control [10]: 125%
cell viability, % of control (lower = more cytotoxic) [11]: 124%

NNc1nncc2ccccc12
outcome [3]: inactive
outcome [4]: inactive
outcome [5]: inactive
max response [6]: -0.582% (inactive) and 32.1% (inactive)
parasite growth, % of DMSO control [7]: 85.6%
parasite growth remaining, % of DMSO control (lower = more inhibition) [8]: 92.8%
parasite growth, % of control (lower = inhibition) [9]: 116%
growth, % of control [10]: 95.2%
cell viability, % of control (lower = more cytotoxic) [11]: 166%

Cc1cccc(C)c1OCC(=O)N[C@@H](Cc1ccccc1)[C@@H](O)C[C@H](Cc1ccccc1)NC(=O)[C@H](C(C)C)N1CCCNC1=O
Potency [6]: 11.2 µM (active) and 6.62 µM (active)
activity, percent of control [12]: 0.873%
remaining proliferation (% of control), lower = more inhibition [13]: 0.361%
parasite growth, % of DMSO control [7]: 6.88%
parasite growth remaining, % of DMSO control (lower = more inhibition) [8]: 8.67%
parasite growth, % of control (lower = inhibition) [9]: 16.3%
growth, % of control [10]: 3.91%
cell viability, % of control (lower = more cytotoxic) [11]: 28%

O=C1c2c(O)cc(O)cc2OC(c2ccc(O)c(O)c2)C1O (stereo unspecified)
outcome [1]: inactive
outcome [2]: inactive
outcome [3]: inactive
outcome [4]: inactive
outcome [5]: inactive
max response [6]: -8.7% (inactive)
parasite growth, % of DMSO control [7]: 75.5%
parasite growth remaining, % of DMSO control (lower = more inhibition) [8]: 93.8%
parasite growth, % of control (lower = inhibition) [9]: 64.4%
growth, % of control [10]: 99.5%
cell viability, % of control (lower = more cytotoxic) [11]: 155%

NCCCCNCCCN
outcome [1]: inactive
outcome [2]: inactive
outcome [3]: inactive
outcome [4]: inactive
outcome [5]: inactive
max response [6]: 11.2% (inactive)
parasite growth, % of DMSO control [7]: 161%
parasite growth remaining, % of DMSO control (lower = more inhibition) [8]: 95.4%
parasite growth, % of control (lower = inhibition) [9]: 90.4%
growth, % of control [10]: 577%
cell viability, % of control (lower = more cytotoxic) [11]: 3.46%

CCN(CC)C(=S)SSC(=S)N(CC)CC
outcome [1]: inactive
Potency [14]: 27.3 µM (active)
Potency [6]: 3.98 µM (active) and 60.5 nM (active) and 74.3 nM (active)
parasite growth, % of DMSO control [7]: 65.9%
parasite growth remaining, % of DMSO control (lower = more inhibition) [8]: 92.7%
parasite growth, % of control (lower = inhibition) [9]: 53.4%
growth, % of control [10]: 64.3%
cell viability, % of control (lower = more cytotoxic) [11]: 6.77%

Cc1nc2n(c(=O)c1CCN1CCC(c3noc4cc(F)ccc34)CC1)CCCC2
max response [6]: 9.32% (inactive)
cell viability, % of control (lower = more cytotoxic) [11]: 80.6%

CC(C)[C@H](N)C(=O)OCCOCn1cnc2c(=O)[nH]c(N)nc21
max response [6]: 18.3% (inactive)
parasite growth, % of DMSO control [7]: 102%
cell viability, % of control (lower = more cytotoxic) [11]: 57%

O=C(CCc1ccc(O)cc1)c1c(O)cc(O)cc1O
outcome [1]: inactive
outcome [2]: inactive
outcome [3]: inactive
outcome [4]: inactive
outcome [5]: inactive
max response [6]: 19.3% (inactive)
parasite growth, % of DMSO control [7]: 10.4%
parasite growth remaining, % of DMSO control (lower = more inhibition) [8]: 96.7%
parasite growth, % of control (lower = inhibition) [9]: 7.72%
growth, % of control [10]: 5.58%
cell viability, % of control (lower = more cytotoxic) [11]: 141%

COc1cc2c(N3CCN(C(=O)Nc4ccc(OC(C)C)cc4)CC3)ncnc2cc1OCCCN1CCCCC1
outcome [15]: inactive
activity, percent of control [12]: 3.98%
parasite growth, % of DMSO control [7]: 4.84%
parasite growth remaining, % of DMSO control (lower = more inhibition) [8]: 8.31%
parasite growth, % of control (lower = inhibition) [9]: 12%
growth, % of control [10]: 3.25%
cell viability, % of control (lower = more cytotoxic) [11]: 7.51%
